Experimental data from PubChem BioAssay (NCATS).
Results filed as inconclusive are left out. Calls of active or inactive are those of the source. Unless noted, calls come from the whole dose curve; as a rule, active = well fitted curve in the direction sought with a large enough effect; inconclusive = small, poorly fitted or top-dose-only effect, or another doubt; inactive = no such curve, though single readings can be large; an effect the other way counts as inactive or inconclusive.

Tests used:
[1] = biological target: Lysosomal acid glucosylceramidase (Homo sapiens) (UniProt P04062); experiment: Glucocerebrosidase-p2 (AID 348; in the data active = potency below about 10 µM; note: potency is the fitted concentration of half-maximal effect); conditions: purified GBA, blue fluorogenic substrate, 40 min
How it was run: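 Compounds titrated from 0.6 nM upwards against 0.2 nM enzyme in pH 5.9 citric acid/KH2PO4, taurocholate, tween-20; blue fluorogenic substrate 80 uM, 40 min room temperature, stopped and read Ex 365/Em 440 for AC50.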

[2] = AP1 Signaling Pathway (AID 357; active = well fitted curve in either direction with a large enough effect, not every such curve was filed as active;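 note: ME-180 reporter cells stimulated with EGF at its EC50 level; % is set by controls: 0 for no effect and ±100 for the full control effect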); conditions: ME-180 AP-1-bla reporter, EGF-induced, beta-lactamase ratio, 5 h; at 7.69 µM (top of the series) unless noted
How it was run: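 A ratiometric CCF4 readout (405 nm excitation; 460 and 530 nm emission) quantified AP-1-driven beta-lactamase in ME-180 cells after 5 h with compound and EC50 EGF; AC50 values were derived for activators and inhibitors.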

[3] = NFAT Signaling Pathway (AID 444; active = well fitted curve in either direction with a large enough effect, not every such curve was filed as active;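 note: carbachol stimulus at about its EC50 of 1 µM final; % is set by controls: 0 for no effect and ±100 for the full control effect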); conditions: Jurkat NFAT-bla M1, carbachol, beta-lactamase ratio, 5 h; at 7.69 µM (top of the series) unless noted
How it was run: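 Jurkat cells carrying an NFAT-driven β-lactamase reporter and co-transfected muscarinic M1 receptor were treated with compound plus carbachol (1 uM final, an EC50 level) for 5 h at 37 °C. CCF4 loading followed for 1 h at RT; 460/530 nm ratio gave %activity.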

[4] = Stat Signaling Pathway (AID 446; active = well fitted curve in either direction with a large enough effect, not every such curve was filed as active;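 note: ME-180 cervical cancer cells given 40 pM IL-6 alongside compound; SIE-controlled beta-lactamase reporter measured as 460/530 nm FRET emission ratio; % is set by controls: 0 for no effect and ±100 for the full control effect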); conditions: ME-180 SIE beta-lactamase reporter, IL-6 stimulated, 5 h; at 7.69 µM (top of the series) unless noted
How it was run: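 IL-6/STAT signaling read in ME-180 cells via an SIE beta-lactamase reporter. Stimulus was 40 pM IL-6 (its AC50) for 5 hrs, so both activation and inhibition register.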

[5] = biological target: Glucocorticoid receptor (Homo sapiens) (UniProt P04150); experiment: GR-GFP Redistribution (AID 450;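 active = compounds whose dose series gives a full or clear partial fitted curve of increased nuclear translocation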; note: potency is the fitted concentration of half-maximal effect); conditions: U2OS GR-GFP nuclear translocation, laser cytometry, 2 h
[6] = biological target: Glucocorticoid receptor (Homo sapiens) (UniProt P04150); experiment: GR-EFC Redistribution (AID 451; calls by dose curve; note: potency is the fitted concentration of half-maximal effect); conditions: CHO-K1 GR-EFC translocation, beta-gal luminescence, 2 h
How it was run: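 CHO-K1 cells stably expressing nuclear-localized β-gal enzyme acceptor and GR fused C-terminally to the enzyme donor fragment; ligand-driven nuclear translocation restores β-gal by complementation. Compounds titrated up to 46 uM final, 2 h at 37 °C; luminescence read.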

[7] = biological target: Mitogen-activated protein kinase 10 (Mus musculus) (UniProt Q61831); experiment: JNK3 AlphaScreen Assay (AID 530; active = well fitted curve in either direction with a large enough effect, not every such curve was filed as active;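 note: kinase came from lysate of stimulated human HepG2 cells; signal reports phosphorylation of biotinylated GST-cJun 1-79 at Ser73 with 10 µM ATP; % is set by controls: 0 for no effect and ±100 for the full control effect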); conditions: JNK3 lysate, c-Jun phosphorylation; series mostly up to 57.1 µM
How it was run: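 JNK3 came from HepG2 lysates pre-activated with IL-1beta and TNF-alpha and phosphorylated biotinylated GST-cJun (1-79) at 10 uM ATP, pH 7.6, room temperature. Compounds were titrated. AlphaScreen signal used anti-phospho-cJun (Ser73) antibody.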

[8] = biological target: Cytochrome P450 3A4 (Homo sapiens) (UniProt P08684); experiment: qHTS Assay for Activators of Cytochrome P450 3A4 (AID 885); conditions: recombinant CYP3A4, Luciferin-PPXE luminescence, 60 min; series mostly up to 57.1 µM; note: nearly all actives have a fitted effect of over 65% in size
How it was run: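 Quantitative HTS format: compounds preincubated with 20nM human CYP3A4 and Luciferin-PPXE substrate at KM, reaction started by NADPH regeneration, stopped after 60 min, luciferase luminescence read 20 min later.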

[9] = qHTS Assay for Lipid Storage Modulators (AID 1519; calls by dose curve); conditions: Drosophila S3 cells, BODIPY lipid droplet/cell ratio, laser cytometry, cells loaded with oleic acid; for activity change, negative = inhibition: at 57.5 µM (top of the series)
How it was run: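 Cells seeded at 5,000 per well were treated with compounds over a concentration series and loaded with oleic acid (400 uM, as added). Lipid droplet fluorescence (488 nm excitation, 500-530 nm channel) was read by laser-scanning cytometry and normalized to 20 uM Triacsin C.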

[10] = biological target: Dual specificity protein kinase CLK4 (Homo sapiens) (UniProt Q9HAZ1); experiment: qHTS Assay for Inhibitors of CDC-like Kinase 4 (Kinase-Glo Assay) (AID 1770); conditions: recombinant Clk4, Kinase-Glo ATP depletion luminescence; series mostly up to 66.7 µM; note: nearly all actives have a fitted effect of over 65% in size; note: potency is the fitted concentration of half-maximal effect
How it was run: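 Inhibition was judged from remaining ATP, measured by Ultra-Glo luciferase bioluminescence after Clk4 (25 nM) had acted on RS peptide at 1 uM ATP for 4.5 hours, room temperature.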

[11] = biological target: Dual specificity protein kinase CLK4 (Homo sapiens) (UniProt Q9HAZ1); experiment: qHTS Assay for Inhibitors of CDC-like Kinase 4 (ADP-FP Assay) (AID 1795); conditions: Transcreener ADP fluorescence polarization; series mostly up to 50 µM;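 note: recombinant human CLK4 phosphorylating RS repeat peptide at 1 µM ATP; % is set by controls: 0 for no effect and ±100 for the full control effect; nearly all actives have a fitted effect of over 60% in size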
How it was run: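 Inhibition of ADP formation by 6.25 nM Clk4 is measured using 1 uM ATP and 100 uM RS repeat peptide over one hour. Produced ADP displaces a fluorescent tracer from antibody, lowering polarization.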

[12] = biological target: Ubiquitin carboxyl-terminal hydrolase 1 (Homo sapiens) (UniProt O94782); experiment: Inhibitors of USP1/UAF1: Pilot qHTS (AID 504865); conditions: purified USP1/UAF1, Ub-rhodamine cleavage fluorescence; series mostly up to 54.9 µM;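 note: rhodamine fluorescence freed from ubiquitin-rhodamine substrate followed over time; top concentration of the series differs between compounds; % is set by controls: 0 for no effect and ±100 for the full control effect; nearly all actives have a fitted effect of over 35% in size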
How it was run: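 Kinetic fluorescence assay: 1nM USP1/UAF1, 15 min compound preincubation, then 150nM Ub-Rho; 480/540 nm.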

[13] = Primary qHTS for small molecule stabilizers of the endoplasmic reticulum resident proteome: Secreted ER Calcium Modulated Protein (SERCaMP) assay (AID 1508630); conditions: SH-SY5Y GLuc-SERCaMP (Gaussia luciferase released on ER calcium loss) secretion, thapsigargin, luminescence; series mostly up to 38.4 µM; note: % is set by controls: 0 for no effect and ±100 for the full control effect
How it was run: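 GLuc-SERCaMP-expressing SH-SY5Y cells, pretreated 16 h with compound, are challenged with thapsigargin to empty ER calcium stores; after 4 h, coelenterazine is added directly to the medium and luminescence is imaged.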

[14] = biological target: 3',5'-cyclic-AMP phosphodiesterase 4B (Homo sapiens) (UniProt Q07343); experiment: qHTS Assay for Inhibitors of PDE-IV (AID 607; active = well fitted activation curve with a large enough effect in the main read-out, with a control signal flat, not every such curve was filed as active; note: % of control where 0% means no effect); conditions: HEK293 ACTOne CNG channel cells, membrane potential fluorescence; series mostly up to 22.9 µM
How it was run: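 Live HEK293 cells with a modified cyclic nucleotide-gated (CNG) channel report intracellular cAMP via membrane-potential dye fluorescence (ex 535/em 590 nm). Endogenous PDE-IV was targeted. Compounds were tested at up to 22.9 uM final; RO 20-1724 100 uM served as control.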

[15] = biological target: Dual specificity protein kinase CLK4 (Homo sapiens) (UniProt Q9HAZ1); experiment: qHTS Assay for Inhibitors of CDC-like Kinase 4 (ADP-Glo Assay) (AID 1771); conditions: recombinant CLK4, ADP-Glo luminescence; series mostly up to 80 µM; note: potency is the fitted concentration of half-maximal effect; nearly all actives have a fitted effect of over 70% in size
How it was run: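 Clk4 (25 nM) was incubated 1 hr at room temperature with 100 uM RS repeat peptide and 1 uM ATP in buffer with 2 mM MgCl2, 0.5 mM EGTA, 2.5 mM DTT. ADP formed was quantified by ADP-Glo luminescence.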

[16] = biological target: Cytochrome P450 1A2 (Homo sapiens) (UniProt P05177); experiment: p450-cyp1a2 (AID 410; calls by dose curve; note: potency is the fitted concentration of half-maximal effect); conditions: recombinant CYP1A2, luciferin-ME demethylation, luminescence; series mostly up to 57 µM
How it was run: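 Human CYP1A2 (20nM) demethylated Luciferin-ME at its Km (100uM) in 100mM KPO4. After 10 min compound preincubation, NADPH regeneration ran the reaction 60 min at room temperature. Luciferin was read by luminescence, normalized to 57 uM furafylline.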

[17] = qHTS Assay for Identification of Small Molecule Agonists for Hypoxia Response Element Signaling Pathway (AID 914; active = well fitted activation curve with a large enough effect in the signal ratio, with a control signal flat, not every such curve was filed as active; the % refers to the signal ratio; note: % of control where 0% means no effect); conditions: ME-180 (cervical carcinoma) HRE-bla reporter, beta-lactamase ratio, CoCl2, 17 h; activation: stronger effect = higher value
How it was run: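 HRE-bla ME-180 assay for agonist-like enhancement of an EC50 CoCl2 stimulus: 17 h at 37 degrees Celsius, CCF4 for 2.5 h, ratiometric 460/530 nm signal converted to %Activity and fitted to AC50.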

[18] = biological target: Cytochrome P450 2C9 (Homo sapiens) (UniProt P11712); experiment: qHTS Assay for Inhibitors and Substrates of Cytochrome P450 2C9 (AID 883); conditions: recombinant CYP2C9, luciferin-H luminescence, 60 min; series mostly up to 57.1 µM; note: potency is the fitted concentration of half-maximal effect; nearly all actives have a fitted effect of over 60% in size
How it was run: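 Human CYP2C9 (10nM) hydroxylated Luciferin-H (100uM, at its KM) to luciferin in 25mM KPO4. Compound was preincubated 10 min at 37C, then NADPH regeneration started a 60 min reaction at 37C. Luminescence was read after detection reagent, normalized to 57uM sulphaphenazole.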

[19] = biological target: Cytochrome P450 3A4 (Homo sapiens) (UniProt P08684); experiment: qHTS Assay for Inhibitors and Substrates of Cytochrome P450 3A4 (AID 884); conditions: recombinant CYP3A4, Luciferin-PPXE luminescence; series mostly up to 57.1 µM; note: potency is the fitted concentration of half-maximal effect; nearly all actives have a fitted effect of over 50% in size
How it was run: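 20 nM human CYP3A4 with 25 uM Luciferin-PPXE (at KM) in 200 mM KPO4, preincubated 10 min with compound; NADPH regeneration started a 60 min RT reaction. Luciferin detected by luminescence, normalized to 57 uM ketoconazole as full inhibition.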

[20] = measured here: cell count channel max response
[21] = measured here: lipid channel max response

Chain of Cytochrome P450 3A4 (Homo sapiens) (P08684 whole entry, looked up): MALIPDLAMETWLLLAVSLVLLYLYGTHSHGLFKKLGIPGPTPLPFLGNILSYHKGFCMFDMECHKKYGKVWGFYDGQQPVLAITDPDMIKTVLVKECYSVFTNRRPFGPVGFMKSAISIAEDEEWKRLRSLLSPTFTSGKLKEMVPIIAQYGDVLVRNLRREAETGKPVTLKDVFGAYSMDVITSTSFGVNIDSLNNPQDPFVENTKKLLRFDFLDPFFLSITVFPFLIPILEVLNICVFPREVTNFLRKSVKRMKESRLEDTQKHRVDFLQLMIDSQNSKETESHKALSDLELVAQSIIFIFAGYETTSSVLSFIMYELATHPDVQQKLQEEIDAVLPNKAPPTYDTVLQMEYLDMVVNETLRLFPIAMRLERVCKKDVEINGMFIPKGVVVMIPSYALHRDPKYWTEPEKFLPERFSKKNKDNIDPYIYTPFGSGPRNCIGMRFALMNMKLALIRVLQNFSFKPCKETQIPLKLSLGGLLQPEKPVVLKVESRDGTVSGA
Chain of Lysosomal acid glucosylceramidase (Homo sapiens) (P04062 whole entry, looked up): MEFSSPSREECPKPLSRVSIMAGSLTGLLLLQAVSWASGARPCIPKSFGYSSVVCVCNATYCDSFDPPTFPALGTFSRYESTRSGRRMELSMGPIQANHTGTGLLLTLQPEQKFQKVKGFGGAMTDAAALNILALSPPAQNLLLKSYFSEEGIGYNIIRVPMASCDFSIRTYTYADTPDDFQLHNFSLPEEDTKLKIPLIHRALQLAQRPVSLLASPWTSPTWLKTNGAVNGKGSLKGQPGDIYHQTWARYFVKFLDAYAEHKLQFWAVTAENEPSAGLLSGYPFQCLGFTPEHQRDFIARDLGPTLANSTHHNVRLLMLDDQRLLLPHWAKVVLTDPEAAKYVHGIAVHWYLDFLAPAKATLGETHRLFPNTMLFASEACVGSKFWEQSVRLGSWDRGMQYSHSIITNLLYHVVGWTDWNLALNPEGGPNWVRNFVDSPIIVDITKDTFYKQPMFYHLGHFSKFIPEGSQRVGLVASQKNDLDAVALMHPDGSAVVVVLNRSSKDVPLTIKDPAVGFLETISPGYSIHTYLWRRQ
Chain of Glucocorticoid receptor (Homo sapiens) (P04150 whole entry, looked up, the tested form may be a part): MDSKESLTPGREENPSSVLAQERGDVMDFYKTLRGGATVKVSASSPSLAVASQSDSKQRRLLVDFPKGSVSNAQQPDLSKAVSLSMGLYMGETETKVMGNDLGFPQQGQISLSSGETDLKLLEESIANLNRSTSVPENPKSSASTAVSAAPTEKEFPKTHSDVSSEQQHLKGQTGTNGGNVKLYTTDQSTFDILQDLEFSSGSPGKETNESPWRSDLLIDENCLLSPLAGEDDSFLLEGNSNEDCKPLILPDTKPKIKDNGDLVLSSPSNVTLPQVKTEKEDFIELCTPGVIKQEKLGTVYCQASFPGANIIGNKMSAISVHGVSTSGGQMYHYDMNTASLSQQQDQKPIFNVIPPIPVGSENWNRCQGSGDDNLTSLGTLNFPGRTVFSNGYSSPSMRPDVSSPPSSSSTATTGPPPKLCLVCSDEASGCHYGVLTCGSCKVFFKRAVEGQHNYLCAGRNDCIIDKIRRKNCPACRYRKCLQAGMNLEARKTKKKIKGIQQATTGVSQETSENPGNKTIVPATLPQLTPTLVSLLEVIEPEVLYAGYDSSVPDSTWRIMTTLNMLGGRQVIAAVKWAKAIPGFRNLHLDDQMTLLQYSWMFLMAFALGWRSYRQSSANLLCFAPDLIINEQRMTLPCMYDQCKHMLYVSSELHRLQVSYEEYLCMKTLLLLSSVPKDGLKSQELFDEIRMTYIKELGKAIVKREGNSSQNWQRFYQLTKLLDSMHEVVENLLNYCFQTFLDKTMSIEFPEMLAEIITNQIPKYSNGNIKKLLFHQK
Chain of 3',5'-cyclic-AMP phosphodiesterase 4B (Homo sapiens) (Q07343 whole entry, looked up): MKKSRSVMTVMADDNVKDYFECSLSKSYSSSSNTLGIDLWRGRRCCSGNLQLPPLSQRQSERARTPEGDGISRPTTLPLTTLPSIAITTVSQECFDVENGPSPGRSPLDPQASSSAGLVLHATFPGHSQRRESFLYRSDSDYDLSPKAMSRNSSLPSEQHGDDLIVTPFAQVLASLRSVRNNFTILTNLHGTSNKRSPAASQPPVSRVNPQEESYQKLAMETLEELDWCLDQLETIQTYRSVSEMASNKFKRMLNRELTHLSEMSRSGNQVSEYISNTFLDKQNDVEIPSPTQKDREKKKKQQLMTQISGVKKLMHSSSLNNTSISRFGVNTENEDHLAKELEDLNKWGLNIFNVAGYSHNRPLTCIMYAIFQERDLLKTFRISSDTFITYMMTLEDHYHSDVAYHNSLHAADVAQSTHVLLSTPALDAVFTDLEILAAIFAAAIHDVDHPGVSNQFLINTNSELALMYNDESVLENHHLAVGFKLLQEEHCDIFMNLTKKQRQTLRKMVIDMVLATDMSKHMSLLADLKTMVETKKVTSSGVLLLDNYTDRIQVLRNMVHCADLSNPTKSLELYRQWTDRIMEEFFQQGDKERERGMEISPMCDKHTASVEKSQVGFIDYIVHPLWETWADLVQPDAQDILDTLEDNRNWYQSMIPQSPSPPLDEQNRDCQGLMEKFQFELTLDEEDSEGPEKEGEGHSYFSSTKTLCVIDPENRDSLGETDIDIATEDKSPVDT
Chain of Cytochrome P450 1A2 (Homo sapiens) (P05177 whole entry, looked up): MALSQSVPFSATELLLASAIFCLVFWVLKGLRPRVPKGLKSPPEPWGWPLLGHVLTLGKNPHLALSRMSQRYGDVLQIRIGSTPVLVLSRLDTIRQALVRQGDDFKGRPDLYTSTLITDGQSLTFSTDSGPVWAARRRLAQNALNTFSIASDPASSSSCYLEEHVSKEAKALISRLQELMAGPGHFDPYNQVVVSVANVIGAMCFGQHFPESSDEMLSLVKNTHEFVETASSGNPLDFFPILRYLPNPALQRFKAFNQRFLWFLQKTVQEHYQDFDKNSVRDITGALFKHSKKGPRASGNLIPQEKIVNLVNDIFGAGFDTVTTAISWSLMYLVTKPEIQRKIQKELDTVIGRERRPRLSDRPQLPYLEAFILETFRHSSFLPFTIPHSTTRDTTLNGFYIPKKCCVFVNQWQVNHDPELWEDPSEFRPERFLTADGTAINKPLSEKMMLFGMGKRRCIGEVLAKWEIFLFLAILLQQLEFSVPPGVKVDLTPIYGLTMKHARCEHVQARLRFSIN
Chain of Ubiquitin carboxyl-terminal hydrolase 1 (Homo sapiens) (O94782 whole entry, looked up): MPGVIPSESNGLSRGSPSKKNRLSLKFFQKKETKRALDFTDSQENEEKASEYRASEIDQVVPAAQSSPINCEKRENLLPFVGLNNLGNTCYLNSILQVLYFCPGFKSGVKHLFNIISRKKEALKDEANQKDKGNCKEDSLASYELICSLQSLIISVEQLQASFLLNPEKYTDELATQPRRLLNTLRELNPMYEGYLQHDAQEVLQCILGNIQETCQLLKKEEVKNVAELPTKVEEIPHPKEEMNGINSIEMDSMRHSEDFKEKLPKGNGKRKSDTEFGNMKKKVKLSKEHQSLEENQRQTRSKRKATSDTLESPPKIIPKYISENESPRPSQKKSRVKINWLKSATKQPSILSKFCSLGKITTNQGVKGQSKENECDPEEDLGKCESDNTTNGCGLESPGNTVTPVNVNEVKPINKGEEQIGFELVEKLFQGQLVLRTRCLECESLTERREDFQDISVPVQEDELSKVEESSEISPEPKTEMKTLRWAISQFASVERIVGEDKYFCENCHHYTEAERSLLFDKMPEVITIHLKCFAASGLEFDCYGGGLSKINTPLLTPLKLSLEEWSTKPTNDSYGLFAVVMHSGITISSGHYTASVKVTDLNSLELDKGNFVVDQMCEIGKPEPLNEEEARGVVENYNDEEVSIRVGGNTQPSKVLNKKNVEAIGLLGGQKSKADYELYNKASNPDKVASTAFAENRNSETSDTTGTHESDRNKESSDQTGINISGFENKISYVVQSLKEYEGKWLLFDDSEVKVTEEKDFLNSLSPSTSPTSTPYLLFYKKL
Chain of Dual specificity protein kinase CLK4 (Homo sapiens) (Q9HAZ1 whole entry, looked up): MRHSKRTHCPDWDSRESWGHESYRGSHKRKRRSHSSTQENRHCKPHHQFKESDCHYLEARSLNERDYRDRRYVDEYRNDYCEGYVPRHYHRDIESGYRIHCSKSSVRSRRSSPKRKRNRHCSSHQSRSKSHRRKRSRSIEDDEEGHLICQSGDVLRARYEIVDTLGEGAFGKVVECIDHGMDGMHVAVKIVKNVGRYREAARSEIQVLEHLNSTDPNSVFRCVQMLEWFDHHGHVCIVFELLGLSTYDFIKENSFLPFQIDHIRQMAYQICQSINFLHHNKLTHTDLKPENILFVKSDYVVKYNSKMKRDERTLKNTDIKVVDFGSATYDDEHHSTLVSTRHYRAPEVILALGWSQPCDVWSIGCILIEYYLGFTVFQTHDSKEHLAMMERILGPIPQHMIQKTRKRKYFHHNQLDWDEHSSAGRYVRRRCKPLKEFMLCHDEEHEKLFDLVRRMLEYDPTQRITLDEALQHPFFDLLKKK
Chain of Cytochrome P450 2C9 (Homo sapiens) (P11712 whole entry, looked up): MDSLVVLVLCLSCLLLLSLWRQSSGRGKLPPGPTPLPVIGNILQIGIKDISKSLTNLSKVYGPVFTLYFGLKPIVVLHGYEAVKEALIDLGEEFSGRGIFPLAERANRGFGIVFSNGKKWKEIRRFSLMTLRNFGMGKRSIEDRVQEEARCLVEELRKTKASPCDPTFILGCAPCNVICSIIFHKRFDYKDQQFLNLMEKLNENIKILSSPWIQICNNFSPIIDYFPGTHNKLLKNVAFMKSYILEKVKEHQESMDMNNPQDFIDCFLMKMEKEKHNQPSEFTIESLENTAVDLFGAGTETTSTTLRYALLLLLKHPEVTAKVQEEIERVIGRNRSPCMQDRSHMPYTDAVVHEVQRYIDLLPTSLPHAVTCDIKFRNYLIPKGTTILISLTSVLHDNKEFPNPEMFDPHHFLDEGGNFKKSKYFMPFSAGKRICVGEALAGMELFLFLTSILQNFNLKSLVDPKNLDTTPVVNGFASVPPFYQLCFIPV

c1csc(CNc2ccnc(-c3ccoc3)n2)c1
21.1%: max response [9, 20]
inactive: Potency [1] > 11.4 µM | activity change, negative = inhibition [2] 8.64% | activity change, negative = inhibition [3] -0.203% | activity, negative = inhibition [4] 10.3% | Potency [5] > 46 µM | Potency [6] > 46 µM | outcome [7] | Potency [8] | activity change, negative = inhibition [9] 5% | Potency [10] | Potency [11] | Potency [12] | Potency [13]
20.9%: max response [9, 21]

CNc1nc(-c2ccc3c(c2)OCO3)nc2ccccc12
2.96%: max response [9, 20]
inactive: Potency [1] 11.4 µM | activity change, negative = inhibition [2] 28.9% | activity change, negative = inhibition [3] 1.91% | activity, negative = inhibition [4] -1.35% | Potency [5] > 46 µM | Potency [6] > 46 µM | outcome [7] | Potency [14] | activity change, negative = inhibition [9] -5.22% | Potency [13]
active: Potency [10] 14.1 µM | Potency [15] 28.2 µM
-1.26%: max response [9, 21]

O=c1cnc2cnc(Nc3ccccc3)nc2n1Cc1cccs1
active: Potency [16] 1 µM | Potency [10] 1.41 µM | Potency [15] 2 µM
12.5%: max response [9, 21]
inactive: Potency [1] > 11.4 µM | Potency [5] > 9.22 µM | Potency [6] > 46 µM | outcome [7] | Potency [8] | activity change, negative = inhibition [9] 1.01% | Potency [12] | Potency [13]
12.8%: max response [9, 20]

Cn1c(=O)c(-c2cccs2)nc2cnc(N3CCOCC3)nc21
inactive: Potency [1] > 11.4 µM | activity change, negative = inhibition [2] -14% | activity change, negative = inhibition [3] -9.83% | activity, negative = inhibition [4] -4.84% | Potency [5] > 9.22 µM | Potency [6] > 46 µM | outcome [7] | Potency [14] | activation [17] 11.8% | activity change, negative = inhibition [9] 5.09% | Potency [10] | Potency [11] | Potency [12] | Potency [13]
14.1%: max response [9, 20]
active: Potency [16] 5.01 µM
16.5%: max response [9, 21]

O=c1c(-c2cccs2)nc2cncnc2n1Cc1ccccc1
inactive: Potency [1] > 11.4 µM | activity change, negative = inhibition [2] -16.8% | activity change, negative = inhibition [3] 1.15% | activity, negative = inhibition [4] 7.21% | Potency [5] > 9.22 µM | Potency [6] > 46 µM | outcome [7] | Potency [8] | activity change, negative = inhibition [9] 1.03% | Potency [10] | Potency [11] | Potency [12] | Potency [13]
21.4%: max response [9, 21]
22.1%: max response [9, 20]
active: Potency [16] 2.51 µM | Potency [18] 1.26 µM | Potency [19] 6.31 µM

Cn1c(=O)c(-c2ccccc2)nc2cncnc21
8.5%: max response [9, 20]
16.6%: max response [9, 21]
active: Potency [16] 0.631 µM
inactive: Potency [1] > 11.4 µM | activity change, negative = inhibition [2] -7.79% | activity change, negative = inhibition [3] -9.84% | activity, negative = inhibition [4] -4.68% | Potency [5] > 9.22 µM | Potency [6] > 46 µM | outcome [7] | Potency [14] | Potency [8] | activity change, negative = inhibition [9] 6.1% | Potency [10] | Potency [11] | Potency [12] | Potency [13]
